Assay results: ChEMBL document CHEMBL3988442, “University of Dundee, Small-Polar-MMV Screening Library” (2021)

molecular target: T1, Aspartate--tRNA(Asp/Asn) ligase (Mycobacterium tuberculosis (strain ATCC 25618 / H37Rv)) (UniProt P9WFW3); assay: Assay for Asp RNA synthetase-1 from Mycobacterium tuberculosis; type: functional; set-up: scale not given: direction of the effect not stated beside the values; conditions: 30 µM; also: in the data most compounds retested in dose-response had high values
T1 sequence (whole entry): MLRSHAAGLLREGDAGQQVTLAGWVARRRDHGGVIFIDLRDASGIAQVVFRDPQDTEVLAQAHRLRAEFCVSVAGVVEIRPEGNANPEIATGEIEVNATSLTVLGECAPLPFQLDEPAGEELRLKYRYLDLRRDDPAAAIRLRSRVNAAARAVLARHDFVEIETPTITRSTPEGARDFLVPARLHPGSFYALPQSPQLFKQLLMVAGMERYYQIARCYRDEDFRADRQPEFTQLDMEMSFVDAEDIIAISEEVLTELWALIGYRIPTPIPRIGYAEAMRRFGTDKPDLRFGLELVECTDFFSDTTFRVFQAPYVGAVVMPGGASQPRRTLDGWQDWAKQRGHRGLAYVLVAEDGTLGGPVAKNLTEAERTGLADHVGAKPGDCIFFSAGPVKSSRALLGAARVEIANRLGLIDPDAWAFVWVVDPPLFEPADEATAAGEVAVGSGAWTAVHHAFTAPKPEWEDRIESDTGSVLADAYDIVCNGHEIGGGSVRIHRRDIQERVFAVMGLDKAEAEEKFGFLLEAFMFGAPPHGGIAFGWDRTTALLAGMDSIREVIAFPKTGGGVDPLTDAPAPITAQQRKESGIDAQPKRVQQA

SMILES | Percent Effect [%]
O=C(c1cn(-c2ccccc2Cl)nn1)N1CCCSCC1 | 0.212
CCc1ccccc1NC(=O)N1CCn2cnc(COC)c2C1 | -3.09
CS(=O)(=O)c1snnc1C1CCN(Cc2ccncc2)CC1 | -6.42
COc1ccc(CN2CCC[C@@H]3CN(C(=O)c4ccco4)C[C@@H]32)cc1 | 5.87
O=C(O)CCc1cc2n(n1)CCCN(C(=O)c1ccc3cc[nH]c3c1)C2 | -1.19
CCc1nccn1C1CCCN(C(=O)c2csc(NC(C)=O)n2)C1 (stereo not given) | -1.64
Cc1ccc(CN(C)CC(=O)NC2(C)CCS(=O)(=O)C2)cc1 (stereo not given) | 1.84
N#CCCN(CCC#N)C(=O)CN1CCCC1Cc1cccc(F)c1 (stereo not given) | 5.73
O=C(Cc1ccc2c(c1)OCO2)N1CCN(c2cnccn2)CC1 | -3.06
Cc1cc(NC(=O)C(C)N2CCCN(c3nccs3)CC2)on1 (stereo not given) | -2.75
Cc1cnc(CN(C)CC2CCCN2c2cccnn2)cn1 (stereo not given) | 2.77
CC(C)(C)c1ncc2c(n1)CN(C(=O)c1ccc(-c3nc[nH]n3)cc1)C2 | -2.37
CC(O)CN1CCN(C(=O)c2ccc(Cn3cccc3)cc2)CC1 (stereo not given) | 11
Cc1nc(C2CCCN(C(=O)c3scnc3C)C2)no1 (stereo not given) | 1.59
c1nc2c(c(C3CC3)n1)CCN(Cc1ccoc1)CC2 | 2.3
COc1cc(C(=O)Nc2nc(C)no2)ccc1C | -0.143
O=C(O)c1c[nH]c2cc(NS(=O)(=O)c3cccc(Cl)c3F)ccc12 | 2.61
Cc1cccc(CN2C(=O)CC[C@@H]3[C@H]2CCN3CC2CCOCC2)n1 | -1.51
CCCN1CCCn2nc(CNS(=O)(=O)c3cccc(C#N)c3)cc2C1 | -1.36
Cc1nc(C)n(CC2CN(Cc3cccc(C#N)c3)CCO2)n1 (stereo not given) | 3.11

SMILES | Percent Effect [%]
COc1ccccc1CCNC(=O)CN1CCCC1c1noc(C)n1 (stereo not given) | -3.12
FC1(F)CCN(Cc2ccccn2)CC12CCN(c1cccnc1)C2 (stereo not given) | 1.08
Cc1cnn(CC2CCCN2C(=O)c2ccc(C(N)=O)cn2)c1 (stereo not given) | -2.92
CN1[C@H](Cn2cncn2)C[C@@H]2CN(Cc3cccc(C#N)c3)CC[C@@H]21 | 0.0985
Cc1ncc(CNC(=O)CCc2cccc(F)c2)c(C2CCCN2C)n1 (stereo not given) | 1.77
CCOC(=O)NC(CNC(=O)c1ccccn1)CC(C)C (stereo not given) | -2.16
CC(=O)N1CCN(CC2CCOc3ccccc3C2)CC1 (stereo not given) | 1.75
CCS(=O)(=O)N1CCO[C@H]2[C@H](OCCCn3cccn3)CC[C@@H]21 | 0.786
O=C(c1ccc(F)cc1F)N1CC[C@H](O)[C@@H](N2CCOCC2)CC1 | 0.28
NC(=O)c1cnn2c1NCC(CNCCCOc1ccccc1F)C2 (stereo not given) | -0.278
CCc1noc(C(C)N2CCN(c3ccc(C#N)cn3)CC2)n1 (stereo not given) | -2.49
Cc1cc(F)ccc1CN1CCCC2(C1)OCCO2 | -5.59
O=C(c1ccoc1)N1CC[C@H]2OCC[C@@]2(COc2ncccc2F)C1 | -0.296
CC(C)C(=O)NC1CCN(Cc2cccc3c2OCCO3)CC1 | -1.32
CCn1cc(CN2CCCN(C(=O)c3sccc3C#N)CC2)cn1 | 0.257
Cc1nc(C)n(CC2CCCCN2Cc2nnc(C3CC3)o2)n1 (stereo not given) | 1.18
Cc1cnn(CC2CCCN2Cc2nc3ccccc3n2C)c1 (stereo not given) | 3.43
O=C(c1cccnc1)N1CCc2ncnc(C3CCOC3)c2CC1 (stereo not given) | -5.37
CC(=O)N1CCOCC2(CN(Cc3ccc(C)o3)CCO2)C1 (stereo not given) | 1.57
Cc1nc[nH]c1CN(C)CC1CCCN(CCc2ccc(Cl)cc2)C1 (stereo not given) | 4.6

molecular target: Shiga toxin 2 (Escherichia coli O157:H7) (UniProt P09385+P09386); assay: E. coli 0.157:H7 Shiga Toxin SOP - stx2 screening assay; type: functional; set-up: scale not given: direction of the effect not stated beside the values; conditions: 30 µM

SMILES | Percent Effect [%]
O=C(c1cn(-c2ccccc2Cl)nn1)N1CCCSCC1 | 5.41
CCc1ccccc1NC(=O)N1CCn2cnc(COC)c2C1 | 6.27
CS(=O)(=O)c1snnc1C1CCN(Cc2ccncc2)CC1 | 0.0805
COc1ccc(CN2CCC[C@@H]3CN(C(=O)c4ccco4)C[C@@H]32)cc1 | 0.332
O=C(O)CCc1cc2n(n1)CCCN(C(=O)c1ccc3cc[nH]c3c1)C2 | -1.98
CCc1nccn1C1CCCN(C(=O)c2csc(NC(C)=O)n2)C1 (stereo not given) | -11.1
Cc1ccc(CN(C)CC(=O)NC2(C)CCS(=O)(=O)C2)cc1 (stereo not given) | -25.3
N#CCCN(CCC#N)C(=O)CN1CCCC1Cc1cccc(F)c1 (stereo not given) | -0.707
O=C(Cc1ccc2c(c1)OCO2)N1CCN(c2cnccn2)CC1 | 19
Cc1cc(NC(=O)C(C)N2CCCN(c3nccs3)CC2)on1 (stereo not given) | 4.75
Cc1cnc(CN(C)CC2CCCN2c2cccnn2)cn1 (stereo not given) | 7.46
CC(C)(C)c1ncc2c(n1)CN(C(=O)c1ccc(-c3nc[nH]n3)cc1)C2 | -62.9
CC(O)CN1CCN(C(=O)c2ccc(Cn3cccc3)cc2)CC1 (stereo not given) | 19.4
Cc1nc(C2CCCN(C(=O)c3scnc3C)C2)no1 (stereo not given) | 5.86
c1nc2c(c(C3CC3)n1)CCN(Cc1ccoc1)CC2 | -14.5
COc1cc(C(=O)Nc2nc(C)no2)ccc1C | -2.1
O=C(O)c1c[nH]c2cc(NS(=O)(=O)c3cccc(Cl)c3F)ccc12 | 12.3
Cc1cccc(CN2C(=O)CC[C@@H]3[C@H]2CCN3CC2CCOCC2)n1 | -5.24
CCCN1CCCn2nc(CNS(=O)(=O)c3cccc(C#N)c3)cc2C1 | 28.5
Cc1nc(C)n(CC2CN(Cc3cccc(C#N)c3)CCO2)n1 (stereo not given) | 20.9

SMILES | Percent Effect [%]
COc1ccccc1CCNC(=O)CN1CCCC1c1noc(C)n1 (stereo not given) | 34.4
FC1(F)CCN(Cc2ccccn2)CC12CCN(c1cccnc1)C2 (stereo not given) | -6.96
Cc1cnn(CC2CCCN2C(=O)c2ccc(C(N)=O)cn2)c1 (stereo not given) | 11.5
CN1[C@H](Cn2cncn2)C[C@@H]2CN(Cc3cccc(C#N)c3)CC[C@@H]21 | -24.3
Cc1ncc(CNC(=O)CCc2cccc(F)c2)c(C2CCCN2C)n1 (stereo not given) | -9.03
CCOC(=O)NC(CNC(=O)c1ccccn1)CC(C)C (stereo not given) | -4.01
CC(=O)N1CCN(CC2CCOc3ccccc3C2)CC1 (stereo not given) | -26.3
CCS(=O)(=O)N1CCO[C@H]2[C@H](OCCCn3cccn3)CC[C@@H]21 | -17.2
O=C(c1ccc(F)cc1F)N1CC[C@H](O)[C@@H](N2CCOCC2)CC1 | -21.2
NC(=O)c1cnn2c1NCC(CNCCCOc1ccccc1F)C2 (stereo not given) | 17.4
CCc1noc(C(C)N2CCN(c3ccc(C#N)cn3)CC2)n1 (stereo not given) | -26.5
Cc1cc(F)ccc1CN1CCCC2(C1)OCCO2 | 10.5
O=C(c1ccoc1)N1CC[C@H]2OCC[C@@]2(COc2ncccc2F)C1 | 3.1
CC(C)C(=O)NC1CCN(Cc2cccc3c2OCCO3)CC1 | 5.01
CCn1cc(CN2CCCN(C(=O)c3sccc3C#N)CC2)cn1 | -4.04
Cc1nc(C)n(CC2CCCCN2Cc2nnc(C3CC3)o2)n1 (stereo not given) | -4.29
Cc1cnn(CC2CCCN2Cc2nc3ccccc3n2C)c1 (stereo not given) | -9.07
O=C(c1cccnc1)N1CCc2ncnc(C3CCOC3)c2CC1 (stereo not given) | -9.92
CC(=O)N1CCOCC2(CN(Cc3ccc(C)o3)CCO2)C1 (stereo not given) | -4.76
Cc1nc[nH]c1CN(C)CC1CCCN(CCc2ccc(Cl)cc2)C1 (stereo not given) | -62.7
